# Inconclusive results are not listed. Where a call stands in place of a potency, no number is given. Values without a mark were called inactive. Calls of active or inactive are those of the source. The call rests on the fitted dose curve; in most records, active means well fitted curve in the direction sought with a large enough effect in the repeat runs; inconclusive means weak or mixed curves; inactive means no such curve, though single readings can be large; an effect the other way counts as inactive or inconclusive.
# Tests used:
# [1] = biological target: Cytochrome P450 2C9 (Homo sapiens) (UniProt P11712); assay: Cytochrome P450 Family 2 Subfamily C Member 9 (CYP2C9) small molecule antagonists: luciferase reporter qHTS assay (AID 1671198); on activity change, negative = inhibition: series mostly up to about 120 µM
# Cytochrome P450 2C9 (Homo sapiens), sequence (P11712 whole entry, looked up): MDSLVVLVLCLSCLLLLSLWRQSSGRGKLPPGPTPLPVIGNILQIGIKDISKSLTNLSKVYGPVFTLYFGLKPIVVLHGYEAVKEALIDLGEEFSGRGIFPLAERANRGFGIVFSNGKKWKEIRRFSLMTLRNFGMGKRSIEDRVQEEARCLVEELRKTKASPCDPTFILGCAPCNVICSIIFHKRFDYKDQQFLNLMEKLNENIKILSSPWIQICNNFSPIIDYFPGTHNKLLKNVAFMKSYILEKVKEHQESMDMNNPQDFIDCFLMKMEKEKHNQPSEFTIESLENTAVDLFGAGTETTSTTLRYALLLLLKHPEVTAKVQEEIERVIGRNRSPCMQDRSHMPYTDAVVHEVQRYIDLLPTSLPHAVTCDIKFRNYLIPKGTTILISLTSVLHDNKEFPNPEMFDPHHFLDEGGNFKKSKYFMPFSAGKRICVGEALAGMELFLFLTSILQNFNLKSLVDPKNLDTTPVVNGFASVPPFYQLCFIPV
# Procedure, shortened: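 P450-Glo proluciferin substrate with CYP2C9 enzyme; 10 min RT preincubation, then NADPH regeneration 1 h at 37C; luciferin detection reagent 20 min RT, luminescence in relative luminescence units.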
# [2] = biological target: Cytochrome P450 1A2 (Homo sapiens) (UniProt P05177); assay: Cytochrome P450 Family 1 Subfamily A Member 2 (CYP1A2) small molecule antagonists: luciferase reporter qHTS assay (AID 1671199); on activity change, negative = inhibition: series mostly up to about 120 µM
# Cytochrome P450 1A2 (Homo sapiens), sequence (P05177 whole entry, looked up): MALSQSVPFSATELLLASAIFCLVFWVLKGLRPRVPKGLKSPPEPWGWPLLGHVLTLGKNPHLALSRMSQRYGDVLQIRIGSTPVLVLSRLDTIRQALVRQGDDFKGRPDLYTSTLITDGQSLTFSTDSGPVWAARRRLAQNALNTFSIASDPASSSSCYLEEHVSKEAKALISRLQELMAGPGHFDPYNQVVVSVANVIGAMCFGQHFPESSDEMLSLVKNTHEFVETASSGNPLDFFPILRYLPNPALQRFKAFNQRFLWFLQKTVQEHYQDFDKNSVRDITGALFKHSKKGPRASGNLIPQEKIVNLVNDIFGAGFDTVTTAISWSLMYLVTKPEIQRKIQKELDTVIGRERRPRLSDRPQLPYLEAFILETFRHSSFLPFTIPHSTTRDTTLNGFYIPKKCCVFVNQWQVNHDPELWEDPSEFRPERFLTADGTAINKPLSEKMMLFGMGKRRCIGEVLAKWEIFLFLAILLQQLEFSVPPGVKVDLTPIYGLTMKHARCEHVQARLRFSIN
# Procedure, shortened: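 P450-Glo CYP1A2, 1536-well qHTS: enzyme/proluciferin substrate + cpd (DMSO), 10 min RT; NADPH regen, 1 h RT; detection reagent, 20 min; luminescence, RLU.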
# [3] = biological target: Voltage-gated inwardly rectifying potassium channel KCNH2 (Homo sapiens) (UniProt Q12809); assay: Human Ether-a-go-go-Related Gene (hERG) channel small molecule antagonists: fluorescence cell-based qHTS assay (AID 1671200);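 on activity change, negative = inhibition: hERG-expressing U2OS cells given a thallium stimulus after FluxOR II dye loading; series mostly up to about 77 µM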
# Voltage-gated inwardly rectifying potassium channel KCNH2 (Homo sapiens), sequence (Q12809 whole entry, looked up): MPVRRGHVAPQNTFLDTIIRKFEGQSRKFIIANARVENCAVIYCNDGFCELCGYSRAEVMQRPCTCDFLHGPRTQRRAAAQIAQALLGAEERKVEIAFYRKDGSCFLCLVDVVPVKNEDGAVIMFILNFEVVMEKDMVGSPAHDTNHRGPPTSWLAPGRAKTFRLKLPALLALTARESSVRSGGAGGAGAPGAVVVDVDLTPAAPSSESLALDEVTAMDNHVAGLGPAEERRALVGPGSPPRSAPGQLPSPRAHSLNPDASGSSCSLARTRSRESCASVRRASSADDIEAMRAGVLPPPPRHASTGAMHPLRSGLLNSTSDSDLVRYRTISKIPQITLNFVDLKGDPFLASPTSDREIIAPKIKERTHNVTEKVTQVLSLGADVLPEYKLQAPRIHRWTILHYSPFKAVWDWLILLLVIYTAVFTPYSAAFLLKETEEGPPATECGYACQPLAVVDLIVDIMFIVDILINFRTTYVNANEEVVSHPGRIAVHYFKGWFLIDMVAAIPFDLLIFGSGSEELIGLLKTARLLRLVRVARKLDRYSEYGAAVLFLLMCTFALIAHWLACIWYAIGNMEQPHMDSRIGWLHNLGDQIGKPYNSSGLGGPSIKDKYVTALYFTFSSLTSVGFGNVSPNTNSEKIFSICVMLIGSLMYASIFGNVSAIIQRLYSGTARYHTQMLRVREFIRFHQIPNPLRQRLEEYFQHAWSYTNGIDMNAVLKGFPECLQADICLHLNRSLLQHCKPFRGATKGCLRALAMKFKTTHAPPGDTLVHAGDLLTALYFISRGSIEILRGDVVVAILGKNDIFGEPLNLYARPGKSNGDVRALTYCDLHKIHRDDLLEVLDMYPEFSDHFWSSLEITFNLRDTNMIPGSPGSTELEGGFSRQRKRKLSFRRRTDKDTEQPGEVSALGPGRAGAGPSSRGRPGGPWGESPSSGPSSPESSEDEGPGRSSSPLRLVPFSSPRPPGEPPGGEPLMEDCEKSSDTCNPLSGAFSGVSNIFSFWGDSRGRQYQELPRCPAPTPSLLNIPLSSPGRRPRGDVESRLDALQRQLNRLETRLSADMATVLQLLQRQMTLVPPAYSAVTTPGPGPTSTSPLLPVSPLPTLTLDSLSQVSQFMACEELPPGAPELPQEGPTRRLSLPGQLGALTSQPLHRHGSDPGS
# Procedure, shortened: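 Measured: Tl+ flux via fluorescence (480/540 nm) in hERG-expressing U2OS cells after 1 h dye loading at room temperature.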
# [4] = biological target: Cytochrome P450 3A4 (Homo sapiens) (UniProt P08684); assay: Cytochrome P450 Family 3 Subfamily A Member 4 (CYP3A4) small molecule antagonists: luciferase reporter qHTS assay (AID 1671201); on activity change, negative = inhibition: series mostly up to about 120 µM
# Cytochrome P450 3A4 (Homo sapiens), sequence (P08684 whole entry, looked up): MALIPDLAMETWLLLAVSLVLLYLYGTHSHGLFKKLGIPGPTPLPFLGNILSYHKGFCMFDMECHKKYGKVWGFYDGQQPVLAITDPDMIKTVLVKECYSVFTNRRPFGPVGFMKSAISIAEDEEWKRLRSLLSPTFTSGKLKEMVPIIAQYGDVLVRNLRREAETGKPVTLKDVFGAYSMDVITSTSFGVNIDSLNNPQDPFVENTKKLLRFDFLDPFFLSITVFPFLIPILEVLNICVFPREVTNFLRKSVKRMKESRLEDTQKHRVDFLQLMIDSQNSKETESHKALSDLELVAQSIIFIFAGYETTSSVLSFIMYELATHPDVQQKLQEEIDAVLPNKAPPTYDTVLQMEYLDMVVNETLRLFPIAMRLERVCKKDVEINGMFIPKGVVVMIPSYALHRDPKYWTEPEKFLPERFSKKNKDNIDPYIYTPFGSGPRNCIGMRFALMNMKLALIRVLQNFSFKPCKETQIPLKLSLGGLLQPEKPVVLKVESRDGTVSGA
# Procedure, shortened: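 Setup: enzyme-substrate mix, compound pin transfer, 10 min RT. Reaction: NADPH regeneration solution, 1 h RT. Readout: detection reagent stops turnover, luminescence measured after 20 min, expressed in relative luminescence units.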
# Further: nearly all actives have a fitted effect of over 50% in size.
# Potency means the concentration at half of the fitted maximal effect.
structure (smiles),measurement,setting,value
Nc1ccc(S(=O)(=O)Nc2ccccc2)cc1,Potency,[1],inactive
same,Potency,[2],inactive
same,Potency,[3],inactive
Cc1nn(C)c(Oc2ccccc2)c1/C=N/OCc1ccc(C(=O)OC(C)(C)C)cc1,Potency,[1],2.83 µM (active)
CCCOC(C(=O)OC1CCN(C)CC1)(c1ccccc1)c1ccccc1,Potency,[1],inactive
same,Potency,[2],inactive
c1cc(CCCc2ccncc2)ccn1,Potency,[1],5.64 µM (active)
same,Potency,[2],1.78 µM (active)
same,Potency,[3],inactive
same,Potency,[4],1 µM (active)
Clc1ccc(Cn2c(CN3CCCC3)nc3ccccc32)cc1,Potency,[1],15.5 µM (active)
same,Potency,[2],18.2 µM (active)
same,Potency,[3],1.34 µM (active)
CC[N+](C)(CC)CCOC(=O)C(O)(c1ccccc1)C1CCCCC1 (centres undefined),Potency,[1],inactive
same,Potency,[2],inactive
same,Potency,[3],inactive
O=C1CCC(=O)O1,Potency,[1],inactive
same,Potency,[2],inactive
same,Potency,[3],inactive
same,Potency,[4],inactive
Nc1ccc(N)c2c1C(=O)c1ccccc1C2=O,Potency,[1],12.6 µM (active)
same,Potency,[2],0.399 µM (active)
same,Potency,[3],inactive
same,Potency,[4],5.64 µM (active)
O=C(Nc1ccccc1)c1ccccc1O,Potency,[1],31.7 µM (active)
same,Potency,[2],5.03 µM (active)
same,Potency,[3],inactive
same,Potency,[4],inactive
O=P(O)(OCc1ccccc1)OCc1ccccc1,Potency,[1],22.4 µM (active)
same,Potency,[2],inactive
same,Potency,[3],inactive
same,Potency,[4],inactive
CC1=CC=C(C(C)C)CC1,Potency,[1],63.3 µM (active)
same,Potency,[2],31.7 µM (active)
same,Potency,[3],inactive
same,Potency,[4],39.9 µM (active)
CCc1cc(C2=C(C(=O)O)N(c3ccccc3C(F)(F)F)S(=O)(=O)c3ccccc32)cc2c1OCO2,Potency,[1],11.1 µM (active)
same,Potency,[2],inactive
same,Potency,[3],inactive
same,Potency,[4],2.79 µM (active)
NCC(=O)CCC(=O)O,Potency,[1],inactive
same,Potency,[2],inactive
same,Potency,[3],inactive
same,Potency,[4],inactive
CCN(CC)CCNc1ccc(CNC=O)c2sc3ccc(OC)cc3c(=O)c12,Potency,[1],31.7 µM (active)
same,Potency,[2],22.4 µM (active)
same,Potency,[3],inactive
same,Potency,[4],20 µM (active)
COCCCN1CCC(NC(=O)c2cc(Cl)c(N)c3c2OCC3)CC1,Potency,[1],3.09 µM (active)
same,Potency,[2],inactive
same,Potency,[3],inactive
same,Potency,[4],inactive
CC(=O)NO,Potency,[1],inactive
same,Potency,[2],inactive
same,Potency,[3],inactive
same,Potency,[4],inactive
C[N+](C)(C)CCOC(=O)CCC(=O)OCC[N+](C)(C)C,Potency,[1],inactive
same,Potency,[2],inactive
same,Potency,[3],inactive
same,Potency,[4],inactive
CC(=O)c1cccc([N+](=O)[O-])c1,Potency,[1],inactive
same,Potency,[2],35.5 µM (active)
same,Potency,[3],inactive
same,Potency,[4],inactive
CN1CCC(N(Cc2cccs2)c2ccccc2)CC1,Potency,[1],inactive
same,Potency,[2],inactive
same,Potency,[3],2.68 µM (active)
same,Potency,[4],inactive
O=C(OCCCCCCOC(=O)c1ccccc1)c1ccccc1,Potency,[1],7.96 µM (active)
same,Potency,[2],3.17 µM (active)
same,Potency,[3],inactive
same,Potency,[4],inactive
COc1cc(Cl)c(OC)cc1N,Potency,[1],35.6 µM (active)
same,Potency,[2],5.03 µM (active)
same,Potency,[3],inactive
same,Potency,[4],31.7 µM (active)
COc1ccc(C(=O)N2CCN(CC(=O)N3CCOCC3)CC2)cc1,Potency,[1],inactive
same,Potency,[2],inactive
same,Potency,[3],inactive
same,Potency,[4],inactive
CCO[C@H](Cc1ccc(OCCc2ccc(OS(C)(=O)=O)cc2)cc1)C(=O)O,Potency,[1],inactive
same,Potency,[2],inactive
same,Potency,[3],inactive
same,Potency,[4],inactive
COc1ccc(C(=O)c2ccc(OC)cc2O)c(O)c1,Potency,[1],11.3 µM (active)
same,Potency,[2],0.402 µM (active)
same,Potency,[3],inactive
same,Potency,[4],25.4 µM (active)
O=C1OC(CN2CCOCC2)CN1/N=C/c1ccc([N+](=O)[O-])o1 (centres undefined),Potency,[1],inactive
same,Potency,[2],inactive
same,Potency,[3],inactive
same,Potency,[4],inactive
O=C(O)CNCC(=O)O,"activity change, negative = inhibition",[1],-0.595% [at 10.5 µM]
same,"activity change, negative = inhibition",[2],-1.26% [at 10.5 µM]
same,"activity change, negative = inhibition",[3],4.26% [at 6.97 µM]
same,"activity change, negative = inhibition",[4],0.283% [at 10.5 µM]
COc1ccc(C)cc1[N+](=O)[O-],Potency,[1],inactive
same,Potency,[2],10.2 µM (active)
same,Potency,[3],inactive
same,Potency,[4],36.1 µM (active)
O=C(O)c1ccc(S(=O)(=O)O)cc1C(=O)O,Potency,[1],inactive
same,Potency,[2],inactive
same,Potency,[3],inactive
same,Potency,[4],inactive
CC(=O)[O][Al][O]C(C)=O,Potency,[1],inactive
same,Potency,[2],inactive
same,Potency,[3],inactive
same,Potency,[4],inactive
CCn1cc(C(=O)O)c(=O)c2cnc(N3CCNCC3)nc21,Potency,[1],inactive
same,Potency,[2],inactive
same,Potency,[3],inactive
same,Potency,[4],inactive
CCOC(=O)C(O)c1ccccc1 (centres undefined),Potency,[1],inactive
same,Potency,[2],inactive
same,Potency,[3],inactive
same,Potency,[4],inactive
CC(C)(CO)[N+](=O)[O-],Potency,[1],inactive
same,Potency,[2],inactive
same,Potency,[3],inactive
same,Potency,[4],inactive
C=CC1CC2C=CC1C2 (centres undefined),Potency,[1],inactive
same,Potency,[2],inactive
same,Potency,[3],inactive
same,Potency,[4],inactive
C=C(C)C(=O)OCCO,Potency,[1],inactive
same,Potency,[2],inactive
same,Potency,[3],inactive
same,Potency,[4],inactive
CC/C=C\CCOC(=O)CC,Potency,[1],inactive
same,Potency,[2],inactive
same,Potency,[3],inactive
same,Potency,[4],inactive
O=S(=O)(Oc1ccc(Cl)cc1)c1ccccc1,Potency,[1],31.7 µM (active)
same,Potency,[2],5.64 µM (active)
same,Potency,[3],inactive
same,Potency,[4],inactive
O=C(OCCc1ccccc1)c1ccccc1,Potency,[1],31.7 µM (active)
same,Potency,[2],20 µM (active)
same,Potency,[3],inactive
same,Potency,[4],inactive
CCCCCC[C@@H](O)C/C=C\CCCCCCCC(=O)OC,Potency,[1],12.7 µM (active)
same,Potency,[2],35.7 µM (active)
same,Potency,[3],inactive
same,Potency,[4],inactive
